Laboratory results taken from PubChem BioAssay AID2528 (National Center for Advancing Translational Sciences (NCATS), 2010).
Where “and” joins values, the source holds several entries; their conditions need not be identical. Equal values may be shown once. Screen size: about 350,000 compounds; about 700 (0.2%) were called active. Many of the other results were omitted from the sample, so actives are more common in it than they were. Values without a mark were called inactive. Calls come from the whole dose curve; as a rule, active = well fitted inhibition curve with a large enough effect; inconclusive = small, poorly fitted or top-dose-only effect; inactive = flat fitted curve, though single readings scatter. Bridge positions count the residues as written; N and C are the ends. Peptide text beside a SMILES is read from it.

biological target: RecQ-like DNA helicase BLM (Homo sapiens) (UniProt P54132); assay: qHTS Assay for Inhibitors of Bloom's syndrome helicase (BLM); conditions: recombinant BLM DNA unwinding, fluorescence dequenching; series mostly up to 56.1 µM; activity change, negative = inhibition: at the top concentration; note: nearly all actives have a fitted effect of over 35% in size
Description: Survival of cells and the faithful propagation of the genome depend on elaborate mechanisms of detecting and repairing DNA damage. Treatment of advanced cancer relies on radiation therapy or chemotherapy, which kill cancer cells by causing extensive DNA damage. It is often found, that cancer cells develop resistance to therapy through enhanced activity of DNA repair functions; this has led to an increased interest in developing drugs that interfere with DNA repair, which could sensitize cancer cells to conventional therapy.
This validation qHTS assay pertains to human BLM, which is important in resolving abnormal DNA structures formed during replication or homologous recombination. Shutting down the expression of BLM leads to chromosomal instability and higher radiation sensitivity in cultured cells.
The validation assay was a fluorescence quenching based kinetic qHTS for BLM Helicase DNA unwinding. The activity was measured as ATP-dependent separation of a 20-bp DNA duplex extended by 30-nt single-stranded tails (forked duplex). The forked DNA substrate was tagged with rhodamine fluorophore (carboxytetramethyl rhodamine, TAMRA) and BHQ-2 (Black Hole Quencher 2) dark quencher. Strand separation results in an increase in the fluorescence of TAMRA (excitation 525 nm, emission 598 nm). This substrate construct operates in a red-shifted region where very few compound library members have been noted to fluoresce (PubChem AIDs 593 and 594). An additional feature of the assay is the inclusion of 2.5 ug/ml poly (dIdC), to reduce interference by compounds such as DNA intercalators, a major source of false inhibitors.
Ian Hickson, University of Oxford
Opher Gileadi, Structural Genomics Consortium, University of Oxford
Screening Center PI: Austin, C.P.
Screening Center: NIH Chemical Genomics Center [NCGC]
Three uL of reaction buffer (25 mM Tris-HCl (pH 8.0), 5 mM NaCl, 2 mM MgCl2, 1mM DTT, 0.01% Tween- 20, and 2.5 ug/ml poly(dI-dC), including enzyme (50 nM BLM), were dispensed into a 1536-well Greiner black assay plate via solenoid-valve based nanoliter dispensers. Compounds (23 nl each in columns 5-48) and control (23 nl each in column 2 as dose-response) were transferred via a Kalypsys pintool equipped with a 1536-pin array. The plates were incubated for 15 min at room temperature, and then 1 ul of substrates (200 nM DNA and 2 mM ATP, final concentrations) was added to start the reaction. The plate was transferred into a ViewLux high-throughput CCD imager where the reaction progress was measured in a discontinuous kinetic mode (two reads spaced 2 hours apart, with intermediate room temperature incubation of the covered assay plate) by using standard red-fluorescence optics (excitation filter 525 nm, emission filter 598 nm). Enzyme-free and vehicle (DMSO) controls were included for signal normalization.
Potency is the fitted concentration of half-maximal effect.

Sequence of RecQ-like DNA helicase BLM (Homo sapiens) (P54132 whole entry, looked up): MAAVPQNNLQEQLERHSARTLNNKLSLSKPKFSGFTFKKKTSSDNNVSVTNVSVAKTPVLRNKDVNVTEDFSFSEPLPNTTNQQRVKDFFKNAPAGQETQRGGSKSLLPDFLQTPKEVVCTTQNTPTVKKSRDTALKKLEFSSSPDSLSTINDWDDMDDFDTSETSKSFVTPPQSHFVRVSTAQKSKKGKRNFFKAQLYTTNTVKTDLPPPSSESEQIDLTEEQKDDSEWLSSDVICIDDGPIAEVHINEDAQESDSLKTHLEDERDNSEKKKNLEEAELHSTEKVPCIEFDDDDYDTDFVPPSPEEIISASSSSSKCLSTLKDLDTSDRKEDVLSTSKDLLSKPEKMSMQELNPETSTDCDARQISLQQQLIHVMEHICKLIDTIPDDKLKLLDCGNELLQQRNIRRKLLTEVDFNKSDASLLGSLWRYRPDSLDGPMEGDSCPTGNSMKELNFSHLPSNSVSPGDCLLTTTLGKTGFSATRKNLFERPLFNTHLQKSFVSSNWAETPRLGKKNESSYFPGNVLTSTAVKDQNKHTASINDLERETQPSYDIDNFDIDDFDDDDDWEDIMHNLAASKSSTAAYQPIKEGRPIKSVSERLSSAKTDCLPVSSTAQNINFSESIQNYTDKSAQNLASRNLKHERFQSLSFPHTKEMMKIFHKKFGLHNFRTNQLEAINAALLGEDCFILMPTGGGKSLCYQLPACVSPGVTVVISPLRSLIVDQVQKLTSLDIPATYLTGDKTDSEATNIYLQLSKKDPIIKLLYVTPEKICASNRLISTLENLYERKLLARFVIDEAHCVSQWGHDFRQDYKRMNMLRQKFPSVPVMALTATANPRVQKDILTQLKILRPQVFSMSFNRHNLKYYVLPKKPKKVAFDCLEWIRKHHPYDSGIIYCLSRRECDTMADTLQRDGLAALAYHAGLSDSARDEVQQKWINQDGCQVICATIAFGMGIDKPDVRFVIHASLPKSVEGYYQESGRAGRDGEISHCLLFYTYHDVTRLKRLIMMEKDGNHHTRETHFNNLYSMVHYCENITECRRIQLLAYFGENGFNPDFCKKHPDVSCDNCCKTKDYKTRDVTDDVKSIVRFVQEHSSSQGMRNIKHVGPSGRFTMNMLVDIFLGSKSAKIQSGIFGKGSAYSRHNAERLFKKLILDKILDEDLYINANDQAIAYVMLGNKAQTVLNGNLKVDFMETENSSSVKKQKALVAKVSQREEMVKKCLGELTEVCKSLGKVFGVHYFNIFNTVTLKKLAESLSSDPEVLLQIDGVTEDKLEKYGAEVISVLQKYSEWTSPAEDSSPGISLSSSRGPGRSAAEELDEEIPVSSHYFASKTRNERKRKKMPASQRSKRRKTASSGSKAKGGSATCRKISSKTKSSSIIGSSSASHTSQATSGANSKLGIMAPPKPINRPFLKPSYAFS

Structure (SMILES) | activity change, negative = inhibition | Potency
O=P(O)(O)OC[C@H](O)CO | -13.5% | 
c1ccc2c(Nc3ccncc3)nc(-c3ccc4c(c3)OCO4)nc2c1 | -15.1% | 
Clc1ccc(C(Cn2ccnc2)OCc2ccsc2Cl)c(Cl)c1 (centres undefined) | -8.4% | 
O=C(NCc1ccccc1)c1cc(-c2cccc(Cl)c2)on1 | -4.2% | 
CNc1nc(Nc2ccc(C)c(Cl)c2)nc(N)c1[N+](=O)[O-] | -3.82% | 
COC(=O)N1C(/C=C/C=C/c2ccc(OC)cc2)=Cc2ccccc2C1CC(C)=O (centres undefined) | -6.97% [at 12.4 µM] | 
C=CCOC(=O)C(C(C)=O)C(NC(=O)OC)c1ccccc1 (centres undefined) | -4.39% [at 12.4 µM] | 
CCOc1ccc(NC(=O)c2ncoc2-c2ccco2)cc1 | -4.8% | 
C=CCN1c2ccccc2[C@]23C[C@@H](C(=O)OC)N(S(=O)(=O)c4ccc([N+](=O)[O-])cc4)C2=NC(C(=O)OC)=C(C(=O)OC)[C@H]13 | -4.61% [at 12.4 µM] | 
COc1cccc(S(=O)(=O)NCc2ccc(C(=O)NCc3ccccn3)cc2)c1 | 0.376% | 
CCC[C@@H]1C[C@@]1(CCC)C(NS(=O)(=O)c1cccc2cccnc12)c1ccc(Cl)cc1 (some centres undefined) |  | inactive
CCOC(=O)c1c(SCC(=O)Nc2cccc(C)c2C)nc(=O)[nH]c1C | -1.44% | 
CC1CC[C@@]23CCC4(C)[C@@]5(C)CCC6C(C)(C)C(O)CC[C@@]6(C)C5C=C[C@@]4(OC2=O)C3C1C (some centres undefined) | -0.263% | 
COC(=O)[C@@]1(Cc2ccc(OC)cc2)[C@H]2c3cc(C(=O)N4CCCC4)n(Cc4ccc(C(F)(F)F)nc4)c3C[C@H]2CN1C(=O)c1ccccc1 | -17.2% | 
CC(C)CN1CCc2nc(-c3ccccc3)c3c(c2C1)COC(C)C3 (centres undefined) | -4.43% [at 12.4 µM] | 
O=C(Nc1cccc(F)c1)N1CCC2(CC1)CCN(S(=O)(=O)c1ccccc1)CC2 | -3.85% | 
COc1ccc(NS(=O)(=O)c2cc3c4c(c2)CC(=O)N4CCC3)cc1Cl | 1.48% | 
CC(C)Cn1c(N)c(C(=O)NCc2cccs2)c2nc3ccccc3nc21 |  | 31.6 µM (active)
O=C(N/N=C/c1ccco1)c1ccc(NC(=O)C2CC2)cc1 | -5.07% | 
C=C1C(=CC=C2CCC[C@@]3(C)[C@@H]2CC[C@H]3[C@H](C)CCCC(C)C)C[C@@H](O)C[C@@H]1O | -22.4% | 
COC1C[C@@H](O[C@@H]2C(C)C(=O)OC(C)C(C)C(O)C(C)C(=O)[C@@]3(CO3)CC(C)C(OC3OC(C)CC(N(C)C)C3O)C2C)OC(C)[C@@H]1O (some centres undefined) | -4.86% | 
N#Cc1c(C(F)(F)F)cc(-c2cccs2)nc1N1CCCCC1 | -2.96% | 
CC/C=C\C/C=C\C/C=C\C/C=C\C/C=C\C/C=C\CCC(=O)NCCc1ccc(O)c(O)c1 | -0.801% | 
CN1CCCC1CCO[C@@](C)(c1ccccc1)c1ccc(Cl)cc1 (some centres undefined) | -0.377% | 
Nc1ccc2nc3c(=O)[nH]c(=S)[nH]c3nc2c1 |  | 2.82 µM (active)

Structure (SMILES) | activity change, negative = inhibition | Potency
CC(C)C1=CC2=CC[C@H]3[C@](C)(C(=O)O)CCC[C@]3(C)C2CC1 (some centres undefined) | 4.37% | 
CCCNC(=O)c1c(N)n(-c2ccc(S(N)(=O)=O)cc2)c2nc3ccccc3nc12 |  | 20 µM (active)
COC(=O)C1=C(C)N(Cc2ccccc2)C2=C3C(=O)N(c4ccccc4)C(=O)C3[C@@](O)(C(=O)OC)C(=O)N2C1c1ccccc1 (some centres undefined) | -3.25% [at 12.4 µM] and -3.97% [at 12.4 µM] | 
COc1ccc(-c2nc3c(c4c2C[C@H](c2ccccc2)OC4)CN(C(=O)c2cccnc2)CC3)c(C)c1 | 0.694% [at 12.4 µM] | 
Cc1cc(N(C)C)nc(Cl)n1 | 2.61% | 
COC(=O)C(C(=O)OC)[C@@H]1CCCC(=O)C1 | -7.4% [at 12.4 µM] | 
O=c1c(CCc2ccccc2)nc2cncnc2n1C1CC1 | 3% | 
COC(=O)CC1c2ccccc2C(Cc2ccc(OC)cc2)=C(C)N1C(=O)OC (centres undefined) | 1.25% [at 12.4 µM] | 
O=C(c1ccco1)N1CCC[C@@]2(CCN(c3ccccc3)C2)C1 | -1.82% | 
Cc1c(S(=O)(=O)O)oc2c1C(=O)C(=O)c1c-2ccc2c1CCCC2(C)C |  | 31.6 µM (active)
Cc1cc2nc(NC(=O)c3ccc(S(=O)(=O)N4CCOCC4)cc3)sc2cc1C | -6.29% | 
CC1=C2[C@@H](O)[C@H]([C@@H](C)C(=O)NCCC(C)C)CC[C@@]2(C)C=CC1=O | -1.03% | 
C[C@@H](O)[C@@H]1NC(=O)[C@H](CCCCN)NC(=O)[C@H](Cc2c[nH]c3ccccc23)NC(=O)[C@H](Cc2ccccc2)NC(=O)[C@H](Cc2ccccc2)NC(=O)[C@H](CC(N)=O)NC(=O)[C@H](CCCCN)NC(=O)[C@@H](NC(=O)[C@@H]2CCCN2)CSSC[C@@H](C(=O)N[C@@H](CCCCN)C(=O)O)NC(=O)[C@H](CO)NC(=O)[C@H](CO)NC(=O)[C@H](Cc2ccccc2)NC1=O (H-PCKNFFWKTFSSCK-OH; disulfide 2-13) | 21.2% | 
Cc1ccc(-c2ncc(Cl)cc2-c2ccc(S(C)(=O)=O)cc2)cn1 | 2.81% | 
COc1ccc2c(c1)O[C@@H](c1ccc3c(c1)OCO3)[C@H](OC(=O)NCc1ccco1)C2=O | -1.86% | 
Nc1ncn(C2OC(CO)C(O)C2O)c(=O)n1 (centres undefined) | -5.76% | 
COc1ccc(S(=O)(=O)c2c(Nc3cccc(Cl)c3)sc(C(=O)c3ccccc3)c2N)cc1 | -4.89% | 
C#CCC(C(=O)OC)(C(=O)OC)C(C[N+](=O)[O-])c1ccccc1 (centres undefined) | 0.0811% [at 12.4 µM] | 
CO[C@H]1COC(=O)[C@@H](C)NC(=O)C/C=C\[C@@H](C)[C@H](OC)COC(=O)C/C=C\[C@@H]1C | 0.711% [at 12.4 µM] | 
C=C[C@](C)(O)CCC1C(=C)CCC2[C@@](C)(CO)CCC[C@@]12C (some centres undefined) | -2.39% | 
COc1ccc(NC(=O)COCc2cc(-c3ccco3)on2)cc1 | 0.68% | 
COC(C)C(C(=O)OCC1=CCN2CC[C@H](O)[C@@H]12)C(C)C (some centres undefined) | 3% | 
CCOC(=O)c1ccc(-c2ccc(/C=C(\C#N)C(=O)Nc3ccc(OCC)cc3)o2)cc1 | -5.55% | 
COC1[C@H](OC(N)=O)C(O)[C@H](Oc2ccc3c(O)c(NC(=O)c4ccc(O)c(CC=C(C)C)c4)c(=O)oc3c2C)OC1(C)C (some centres undefined) | -11.1% | 
